# Data taken from PubChem BioAssay (NCI).
# This is part of a sample that, as a whole, favours compounds with a hit. Of some 79,000 tested, about 15% had one in any assay. Unmarked numbers belong to inactive results. Calls of active or inactive are those of the source. No stated cut-off is given here; in the data, active means growth inhibition above about 70%; inactive means the rest.
# Assays:
# [1] = NCI Yeast Anticancer Drug Screen. Data for the rad50 strain (AID 155);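 further: 0% = growth of vehicle-only cultures of the same strain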; details: S. cerevisiae rad50 strain growth inhibition; at 50.0 µM; active compounds read high
# How it was run: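 A DNA repair-deficient yeast mutant serves as the test organism; compound-induced growth inhibition is calculated against vehicle-treated cells.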
# [2] = NCI Yeast Anticancer Drug Screen. Data for the mec2-1 strain (AID 157); details: S. cerevisiae mec2-1 strain, at 50.0 µM, active compounds read high
# How it was run: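 Strain: mec2-1 (DNA repair/cell cycle alteration). Compound exposure, then growth measured; inhibition expressed relative to vehicle.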
# [3] = NCI Yeast Anticancer Drug Screen. Data for the sgs1 mgt1 strain (AID 161);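 further: 0% = growth of cultures given vehicle only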; details: S. cerevisiae sgs1 mgt1 strain, at 50.0 µM, active compounds read high
# How it was run: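 Genetically altered yeast, compound exposure, growth inhibition relative to vehicle.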
# [4] = NCI Yeast Anticancer Drug Screen. Data for the cln2 rad14 strain (AID 165);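 further: 0% = growth equal to vehicle treated cultures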; details: S. cerevisiae cln2 rad14 strain, at 50.0 µM, active compounds read high
# How it was run: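 Compounds are applied to the cln2 rad14 yeast strain, and growth is then compared with that of vehicle-treated cultures to give inhibition.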
# [5] = NCI Yeast Anticancer Drug Screen. Data for the bub3 strain (AID 167); details: S. cerevisiae bub3 mutant strain, at 50.0 µM, active compounds read high
# How it was run: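 Inhibition values come from growth of compound-treated mutant yeast normalised to vehicle-treated controls.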
# [6] = NCI Yeast Anticancer Drug Screen. Data for the mlh1 rad18 strain (AID 175); details: S. cerevisiae mlh1 rad18 strain growth inhibition; at 50.0 µM; active compounds read high
# How it was run: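 Read-out is yeast growth inhibition, calculated against vehicle-only controls. The compound was applied to a strain engineered with DNA damage repair alterations.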
SMILES,growth inhibition [1],growth inhibition [2],growth inhibition [3],growth inhibition [4],growth inhibition [5],growth inhibition [6]
NNC(=O)/C(NC(=O)c1ccccc1)=C(\N)c1cccc([N+](=O)[O-])c1,-34.4%,-30.4%,11.7%,3.25%,-13.1%,0.9%
CN(C)S(=O)(=O)C=C(c1ccccc1)c1ccccc1,1.25%,4.1%,17.4%,-5.1%,15.3%,-0.2%
O=C(N/N=C/c1cc(Br)cc(Br)c1O)c1ccccc1,3.85%,-1.4%,11.3%,3.85%,-2.05%,28.4%
Cc1nc2ccccc2nc1N1CCCC1,-6.2%,-29.1%,-26.9%,-25.2%,-47.8%,0.55%
N=C1C(=O)C(=N)c2ccccc2-c2ccccc21,-31%,-48.8%,-14.7%,-0.05%,-36.6%,-23.9%
O=C(CCCCC(=O)Oc1ccc([N+](=O)[O-])cc1)Oc1ccc([N+](=O)[O-])cc1,10.9%,3.25%,13.3%,32%,3.4%,33%
O=c1[nH]c(Br)nc2c(Br)c[nH]c12,-17.1%,-0.15%,-18.4%,-12.8%,-22.2%,-18.9%
CCCCCCCC(NC(C)=O)(C(=O)OCC)C(=O)OCC,-9.25%,-19.1%,-4.55%,-29.9%,6.75%,-28.8%
O[C@H]1[C@H]2[C@H](O)C[C@H](CCOCc3ccccc3)CN2C[C@H]1O,-8.15%,7.8%,-3.45%,20%,16%,-22.9%
COc1cc(Nc2cc(Cl)cc(Cl)c2)nc(N)n1,76.4% (active),81% (active),6.5%,7.9%,9.35%,89.6% (active)
Cc1cc(=O)oc2ccccc12,8.8%,0.6%,10.9%,-3.1%,4.6%,1.55%
NC(N)=NC(N)=Nc1ccccc1,-15.9%,14.8%,-1.8%,-5.9%,1.15%,11.6%
CC1=C(C(=O)OCCO[N+](=O)[O-])C(c2ccccc2C(F)(F)F)C(C(=O)OC(C)C)=C(C)N1 (stereo unspecified),45.5%,17.4%,32.9%,53%,30%,-27.1%
COc1cc(C(=O)Oc2c(C(C)=O)sc3c2c(=O)n(-c2ccccc2)c(=S)n3-c2ccccc2)cc(OC)c1OC,19.7%,-5.8%,8.45%,-13.7%,17.9%,22.5%
CCOC(=O)CC(O)(c1ccccc1)c1ccccc1,-30.9%,-47.4%,7.35%,5.1%,-25.2%,-31.5%
CN(C)c1ccc(S(=O)(=O)c2ccc(N(C)C)c([N+](=O)[O-])c2)cc1[N+](=O)[O-],24%,-9.65%,-9.8%,0.45%,3.65%,-30.9%
NCC1(N2CCOCC2)C2CCCC21CNc1ccccc1 (stereo unspecified),-37.2%,-46.1%,-16%,-4.65%,-35.1%,-21%
Cc1nc(C(=O)N=C(N)N)c(N)nc1-c1ccccc1,-22.6%,-4.3%,-7.7%,-28.2%,-4.8%,-4%
COc1ccc(-c2cc(C(=O)O)c3cccc(C)c3n2)cc1,35.6%,-1.7%,35%,36.1%,23.8%,47.1%
CC(=O)O[C@@H]1CC[C@@]2(C)C(=O)C34C[C@@]5(C)C([C@@H](C)CCCC(C)C)CCC5(C)[C@](O)(O3)C(=O)[C@H]4C2C1(C)C (stereo partly specified),18.4%,24.6%,11.5%,1.8%,-0.05%,27.1%
Oc1ccc2ccccc2c1/C=N/N=C/c1c(O)ccc2ccccc12,31.4%,-14.6%,53.8%,20.9%,6.4%,3.8%
